Our source for the Percent Effect values is ChEMBL document CHEMBL3988442, “University of Dundee, Small-Polar-MMV Screening Library” (2021).

Common to all, as to set-up: scale not given: direction of the effect not stated beside the values
The target in experiment [1] is Protein translocase subunit SecA (Escherichia coli (strain K12)) (UniProt P10408). The experiment is described as follows: Assay to Identify E. coli SecA ATPase Inhibitors. To be noted: 30 µM. It counts as functional.
The target of experiment [2] is T1, Ubiquitin-activating enzyme e1, putative (Leishmania donovani (strain BPK282A1)) (UniProt E9BSI1).
T1 sequence (whole entry): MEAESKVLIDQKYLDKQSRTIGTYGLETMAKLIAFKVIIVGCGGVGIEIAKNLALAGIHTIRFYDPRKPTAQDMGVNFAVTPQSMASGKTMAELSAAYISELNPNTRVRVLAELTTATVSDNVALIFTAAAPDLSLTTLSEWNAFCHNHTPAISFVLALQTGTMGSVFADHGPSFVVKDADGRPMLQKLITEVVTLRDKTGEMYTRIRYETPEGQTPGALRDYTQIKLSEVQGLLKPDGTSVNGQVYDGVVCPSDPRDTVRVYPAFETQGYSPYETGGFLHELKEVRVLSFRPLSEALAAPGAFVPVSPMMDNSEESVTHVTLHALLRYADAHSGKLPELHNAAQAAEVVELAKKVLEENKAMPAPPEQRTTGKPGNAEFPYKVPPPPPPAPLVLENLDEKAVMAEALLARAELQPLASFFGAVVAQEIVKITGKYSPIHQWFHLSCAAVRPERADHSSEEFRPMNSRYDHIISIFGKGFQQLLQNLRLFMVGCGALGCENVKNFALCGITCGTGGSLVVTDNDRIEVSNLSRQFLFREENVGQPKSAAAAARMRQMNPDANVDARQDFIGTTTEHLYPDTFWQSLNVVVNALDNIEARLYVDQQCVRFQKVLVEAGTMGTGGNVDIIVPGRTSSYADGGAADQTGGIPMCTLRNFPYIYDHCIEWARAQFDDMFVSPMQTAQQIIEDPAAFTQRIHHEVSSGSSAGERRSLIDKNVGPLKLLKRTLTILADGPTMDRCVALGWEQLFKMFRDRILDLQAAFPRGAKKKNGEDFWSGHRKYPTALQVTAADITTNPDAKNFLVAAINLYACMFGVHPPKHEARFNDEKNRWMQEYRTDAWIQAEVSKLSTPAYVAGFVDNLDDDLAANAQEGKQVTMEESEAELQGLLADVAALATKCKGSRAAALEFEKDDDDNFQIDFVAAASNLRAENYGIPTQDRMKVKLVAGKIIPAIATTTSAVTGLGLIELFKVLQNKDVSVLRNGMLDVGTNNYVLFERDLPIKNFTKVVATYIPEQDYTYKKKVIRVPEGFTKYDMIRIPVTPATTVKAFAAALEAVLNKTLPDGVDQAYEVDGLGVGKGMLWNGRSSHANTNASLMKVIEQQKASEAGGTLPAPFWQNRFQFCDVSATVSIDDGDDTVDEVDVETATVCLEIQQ
As to the kind of experiment: Leishmania donovani Ubiquitin Activating Enzyme (LdE1). It counts as functional. To be noted: 30 µM.

Experiment [3] addresses AMP-activated protein kinase, AMPK (Homo sapiens) (UniProt P54646+O43741+P54619+Q9UGJ0+Q9Y478+Q13131+Q9UGI9). As to the kind of experiment: AMP-dependent Kinase enzyme assay. An in vitro enzyme assay that detects ADP turnover that is directly proportional to AMPK activity. This uses naive AMPK that is activated during the assay with MK-8722. The format is functional. To be noted: 30 µM.

For experiment [4], the target named is Sialic acid-binding Ig-like lectin 9 (Homo sapiens) (UniProt Q9Y336). As to the kind of experiment: Hs-Siglec9 ALPHAscreen SOP 20170721. To be noted: 10 µM. (Bead proximity is the source of the signal in Alpha formats.)
Chain of Sialic acid-binding Ig-like lectin 9 (Homo sapiens) (Q9Y336 whole entry): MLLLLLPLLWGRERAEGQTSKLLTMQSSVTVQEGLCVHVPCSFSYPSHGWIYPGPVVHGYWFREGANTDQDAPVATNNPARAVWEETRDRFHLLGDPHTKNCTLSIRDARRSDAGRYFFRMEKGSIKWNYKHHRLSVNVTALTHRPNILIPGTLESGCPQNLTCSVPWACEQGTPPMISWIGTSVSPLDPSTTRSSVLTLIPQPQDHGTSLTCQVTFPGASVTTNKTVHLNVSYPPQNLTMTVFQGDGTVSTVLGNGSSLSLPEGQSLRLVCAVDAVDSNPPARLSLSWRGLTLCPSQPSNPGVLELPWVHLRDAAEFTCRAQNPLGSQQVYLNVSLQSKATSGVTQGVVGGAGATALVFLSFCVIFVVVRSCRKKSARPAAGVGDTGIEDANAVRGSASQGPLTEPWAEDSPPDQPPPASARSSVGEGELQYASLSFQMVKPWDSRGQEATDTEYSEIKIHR
Another experiment concerns Trypanosoma cruzi. As to the kind of experiment: Trypanosoma cruzi phosphomannomutase and mannose-1-phosphate guanylyltransferase assay. It counts as functional. To be noted: 10 µM.
In experiment [5] the target is T2, Arginase-2, mitochondrial (Homo sapiens) (UniProt P78540).
T2 sequence (whole entry): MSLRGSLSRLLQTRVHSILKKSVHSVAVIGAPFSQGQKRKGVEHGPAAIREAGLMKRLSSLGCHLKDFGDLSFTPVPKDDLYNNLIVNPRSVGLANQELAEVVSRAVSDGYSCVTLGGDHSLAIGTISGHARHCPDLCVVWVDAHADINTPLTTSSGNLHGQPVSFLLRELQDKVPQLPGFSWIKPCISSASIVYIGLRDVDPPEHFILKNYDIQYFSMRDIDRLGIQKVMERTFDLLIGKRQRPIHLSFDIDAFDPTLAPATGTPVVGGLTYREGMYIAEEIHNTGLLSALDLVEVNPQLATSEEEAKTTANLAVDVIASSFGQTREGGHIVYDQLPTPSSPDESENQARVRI
As to the kind of experiment: in vitro enzyme assay to detect the production of urea directly proportional to the activity of Arginase II. Also: in the data most compounds retested in dose-response had high values. It counts as functional. To be noted: 33.3 µM.

Experiment [6] deals with T3, Proteasome subunit beta (Trypanosoma cruzi) (UniProt O96673).
T3 sequence (whole entry): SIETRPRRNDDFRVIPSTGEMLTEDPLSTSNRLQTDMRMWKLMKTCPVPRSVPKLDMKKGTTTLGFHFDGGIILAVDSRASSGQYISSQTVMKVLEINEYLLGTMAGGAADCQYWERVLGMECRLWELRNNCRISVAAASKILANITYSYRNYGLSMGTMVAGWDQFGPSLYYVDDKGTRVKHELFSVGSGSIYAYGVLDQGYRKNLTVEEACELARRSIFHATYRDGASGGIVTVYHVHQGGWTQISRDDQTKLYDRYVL
The experiment is described as follows: Trypanosoma cruzi proteasome chymotrypsin-like activity (TcProtChymo) assay. Also: in the data most compounds retested in dose-response had high values. The format is functional. To be noted: 9.37 µM.

The species entered for another experiment is Homo sapiens. As to the kind of experiment: To identify inhibition of the IFN signalling (Jak-Stat) pathway via expression of an eGFP reporter gene under the control of an IFN-stimulated response element (ISRE) containing MxA promoter. The format is functional. To be noted: 30 µM. On the technique in general: In a reporter assay the amount or activity of a reporter protein is the signal.

Experiment [7] concerns the target T4, Tyrosyl-tRNA synthetase, putative (Trypanosoma cruzi (strain CL Brener)) (UniProt Q4DSP6).
T4 sequence (whole entry): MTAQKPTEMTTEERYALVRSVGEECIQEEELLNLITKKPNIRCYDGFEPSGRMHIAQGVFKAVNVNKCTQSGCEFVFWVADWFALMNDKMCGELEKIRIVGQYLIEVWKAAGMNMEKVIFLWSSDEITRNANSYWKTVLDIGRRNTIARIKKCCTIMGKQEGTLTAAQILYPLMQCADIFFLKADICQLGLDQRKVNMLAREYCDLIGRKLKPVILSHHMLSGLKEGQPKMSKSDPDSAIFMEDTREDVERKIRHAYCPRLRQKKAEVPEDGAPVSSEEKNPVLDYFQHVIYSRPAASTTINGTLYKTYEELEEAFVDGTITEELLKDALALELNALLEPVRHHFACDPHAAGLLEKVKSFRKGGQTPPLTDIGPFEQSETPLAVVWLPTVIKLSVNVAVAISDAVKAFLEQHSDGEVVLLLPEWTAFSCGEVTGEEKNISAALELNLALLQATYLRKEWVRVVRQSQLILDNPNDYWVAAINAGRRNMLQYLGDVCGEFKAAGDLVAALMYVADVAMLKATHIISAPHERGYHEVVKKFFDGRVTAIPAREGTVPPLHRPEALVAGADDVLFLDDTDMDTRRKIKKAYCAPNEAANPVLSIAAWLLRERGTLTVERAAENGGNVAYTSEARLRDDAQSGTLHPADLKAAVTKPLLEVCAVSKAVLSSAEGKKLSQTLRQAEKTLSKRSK
The experiment is described as follows: Trypanosoma cruzi tyrosyl tRNA synthetase (TcYRS) _High Tyrosine SOP. Also: in the data most compounds retested in dose-response had high values. It counts as functional. To be noted: 30 µM.

The target in experiment [8] is T4, Tyrosyl-tRNA synthetase, putative (Trypanosoma cruzi (strain CL Brener)). The experiment is described as follows: Trypanosoma cruzi tyrosyl tRNA synthetase (TcYRS) SOP. The format is functional. To be noted: 30 µM.
Experiment [9] addresses Chromo domain-containing protein 1 (Saccharomyces cerevisiae (strain ATCC 204508 / S288c) (Baker's yeast)) (UniProt P32657). As to the kind of experiment: ScCHD-1 Enzyme Inhibition Assay. Also: in the data most compounds retested in dose-response had high values. It counts as functional. To be noted: 30 µM.

Each structure is given as a SMILES string. For some of these results: Measured potencies and affinities stand elsewhere.

Chain of Chromo domain-containing protein 1 (Saccharomyces cerevisiae (strain ATCC 204508 / S288c) (Baker's yeast)) (P32657 whole entry, the tested form may be a part): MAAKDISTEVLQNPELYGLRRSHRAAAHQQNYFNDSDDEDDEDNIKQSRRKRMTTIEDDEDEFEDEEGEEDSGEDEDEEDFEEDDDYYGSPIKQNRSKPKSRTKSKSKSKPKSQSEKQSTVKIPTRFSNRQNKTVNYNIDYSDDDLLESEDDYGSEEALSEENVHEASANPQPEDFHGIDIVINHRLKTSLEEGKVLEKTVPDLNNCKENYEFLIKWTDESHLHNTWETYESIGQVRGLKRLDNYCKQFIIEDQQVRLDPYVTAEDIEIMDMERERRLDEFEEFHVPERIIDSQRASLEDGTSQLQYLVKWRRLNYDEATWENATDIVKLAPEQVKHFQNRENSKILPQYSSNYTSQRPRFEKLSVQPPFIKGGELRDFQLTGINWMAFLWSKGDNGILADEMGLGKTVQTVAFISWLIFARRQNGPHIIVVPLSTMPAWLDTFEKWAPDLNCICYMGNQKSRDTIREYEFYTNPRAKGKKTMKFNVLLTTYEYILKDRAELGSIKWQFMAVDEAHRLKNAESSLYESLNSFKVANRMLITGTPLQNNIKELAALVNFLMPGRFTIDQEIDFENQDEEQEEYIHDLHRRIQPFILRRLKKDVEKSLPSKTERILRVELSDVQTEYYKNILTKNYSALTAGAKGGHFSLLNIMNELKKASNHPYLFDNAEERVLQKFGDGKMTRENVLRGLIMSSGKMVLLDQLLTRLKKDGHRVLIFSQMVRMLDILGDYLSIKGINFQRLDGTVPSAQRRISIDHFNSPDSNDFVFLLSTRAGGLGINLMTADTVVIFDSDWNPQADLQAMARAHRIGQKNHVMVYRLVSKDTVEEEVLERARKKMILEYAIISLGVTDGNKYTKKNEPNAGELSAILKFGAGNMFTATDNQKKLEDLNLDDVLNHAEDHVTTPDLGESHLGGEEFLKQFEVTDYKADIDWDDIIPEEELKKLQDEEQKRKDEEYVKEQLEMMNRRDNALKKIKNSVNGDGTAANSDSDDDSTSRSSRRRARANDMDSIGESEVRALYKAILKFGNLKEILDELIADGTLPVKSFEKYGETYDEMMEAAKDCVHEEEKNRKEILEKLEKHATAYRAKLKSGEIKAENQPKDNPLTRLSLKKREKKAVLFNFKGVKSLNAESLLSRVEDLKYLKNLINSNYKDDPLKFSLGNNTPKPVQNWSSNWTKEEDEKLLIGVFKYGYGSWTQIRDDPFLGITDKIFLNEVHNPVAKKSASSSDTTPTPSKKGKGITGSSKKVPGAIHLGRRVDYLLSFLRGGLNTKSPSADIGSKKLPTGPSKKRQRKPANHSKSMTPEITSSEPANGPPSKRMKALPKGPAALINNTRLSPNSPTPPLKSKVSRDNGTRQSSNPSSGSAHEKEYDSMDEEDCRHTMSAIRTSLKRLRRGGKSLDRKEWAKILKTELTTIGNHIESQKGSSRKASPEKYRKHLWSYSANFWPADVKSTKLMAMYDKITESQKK
Chain of Protein translocase subunit SecA (Escherichia coli (strain K12)) (P10408 whole entry): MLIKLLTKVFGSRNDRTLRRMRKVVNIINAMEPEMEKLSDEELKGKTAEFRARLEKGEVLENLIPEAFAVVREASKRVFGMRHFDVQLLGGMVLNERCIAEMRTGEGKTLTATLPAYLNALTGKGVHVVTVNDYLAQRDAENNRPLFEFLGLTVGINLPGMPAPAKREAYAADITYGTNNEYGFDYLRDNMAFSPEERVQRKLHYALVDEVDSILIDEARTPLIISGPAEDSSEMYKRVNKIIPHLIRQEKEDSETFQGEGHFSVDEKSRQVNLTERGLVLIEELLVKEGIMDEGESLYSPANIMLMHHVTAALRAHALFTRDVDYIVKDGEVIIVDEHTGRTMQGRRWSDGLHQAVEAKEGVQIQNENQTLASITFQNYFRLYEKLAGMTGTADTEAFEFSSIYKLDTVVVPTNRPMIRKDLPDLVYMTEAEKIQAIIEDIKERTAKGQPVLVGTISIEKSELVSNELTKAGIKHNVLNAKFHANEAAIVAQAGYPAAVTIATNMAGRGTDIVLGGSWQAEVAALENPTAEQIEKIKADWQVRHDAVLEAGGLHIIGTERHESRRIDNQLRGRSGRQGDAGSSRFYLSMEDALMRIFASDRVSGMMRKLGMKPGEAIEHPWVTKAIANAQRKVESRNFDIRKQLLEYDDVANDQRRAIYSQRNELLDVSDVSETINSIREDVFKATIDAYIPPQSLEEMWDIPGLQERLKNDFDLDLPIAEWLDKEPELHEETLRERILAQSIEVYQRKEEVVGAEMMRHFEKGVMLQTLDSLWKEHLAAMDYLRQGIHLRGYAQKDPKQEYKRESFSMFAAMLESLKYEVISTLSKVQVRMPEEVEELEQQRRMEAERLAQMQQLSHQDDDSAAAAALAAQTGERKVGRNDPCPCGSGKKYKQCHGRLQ

In the case of `CN(C)C(=O)N1CCC2(CCCN(Cc3cnn(C)c3)C2)C1` (stereo unspecified), the Percent Effect in experiment [1] is -3.04%; in [2] it was 0%; in experiment [3] it was 12%; in [4] it was 1.42%; with Trypanosoma cruzi, -2.83%; in experiment [5], 0.955%. Further, the Percent Effect in experiment [6] was 19%; in the experiment filed under Homo sapiens it was -3.73%; in experiment [7] it was 1.08%; in experiment [8] it was 5.13%; in [9], -0.435%.
For `CC1CCN(CCNC(=O)C2CCN(S(N)(=O)=O)CC2)CC1`, the Percent Effect is -1.93% in experiment [1]; 9.72% in [2]; -5.79% in [3]; -4.04% in [4]; -3.4% in the experiment on Trypanosoma cruzi; 1.77% in experiment [5]. Moreover, the Percent Effect in [6] was 10%; in the experiment listed under Homo sapiens, 3.48%; in [7], 2.1%; in experiment [8], 5.13%; in [9] it was -2.96%.
Regarding `CCn1nc(C)c2ncnc(NCC(=O)N3CCOCC3)c21`, the Percent Effect is -1.89% in experiment [1]; 9.33% in [2]; -3.08% in experiment [3]; 10.4% in experiment [4]; 2.55% in the experiment with Trypanosoma cruzi; -8.28% in [5]. For the same compound, the Percent Effect was 14.4% in experiment [6]; 30.3% in the experiment listed under Homo sapiens; -28.6% in experiment [7]; 5.13% in experiment [8]; -9.1% in [9].
Regarding `O=C(NCCNc1ccc(C(F)(F)F)cn1)c1cncc(Br)c1`, the Percent Effect in experiment [1] was 1.84%; in experiment [2], 15.6%; in experiment [3], 50.8%; in [4], -7%; with Trypanosoma cruzi it was -4.8%; in experiment [5] it was 3.58%. In addition, the Percent Effect in [6] is 12.5%; in the experiment filed under Homo sapiens, 27.5%; in [7] it was 13.3%; in [8] it was 30.6%; in [9], -20.7%.
With `O=C(Cn1nc(-c2ccc(F)cc2)oc1=O)NCc1ccc(F)cc1`, the Percent Effect was 0.533% in [1]; 10.5% in [2]; -7.15% in experiment [3]; -1.53% in experiment [4]; -7.52% in the experiment on Trypanosoma cruzi; -6.9% in experiment [5]. Moreover, the Percent Effect in [6] is 13.4%; in the experiment filed under Homo sapiens, 21%; in [7] it was 0.49%; in experiment [8], 7.32%; in experiment [9], -14.3%.
Consider `CC(C(=O)NCc1cccc(N2CC=CC2)c1)n1cccn1` (stereo unspecified), for which the Percent Effect was -6.41% in experiment [1]; 0% in experiment [2]; 3.53% in experiment [3]; 1.65% in experiment [4]; -1.5% in the experiment on Trypanosoma cruzi; -1.15% in experiment [5]. For the same compound, the Percent Effect in experiment [6] is -1.5%; in the experiment filed under Homo sapiens it was 22.9%; in [7], 0.49%; in experiment [8], -2.44%; in [9], -1.88%.
For `c1ccc(OCC2CC3(CCN(Cc4ccncc4)CC3)CO2)nc1` (stereo unspecified), the Percent Effect in experiment [1] is -3.46%; in experiment [2], 9.33%; in [3], 6.58%; in experiment [4], 5.09%; with Trypanosoma cruzi, -4.13%; in experiment [5] it was -4.4%. For the same compound, the Percent Effect in [6] is 12.2%; in the experiment filed under Homo sapiens, -5.36%; in experiment [7] it was 2.12%; in experiment [8], 7.69%; in [9], -5.62%.
With `COc1ccccc1CC(=O)NS(=O)(=O)c1cncc(Br)c1`, the Percent Effect in experiment [1] is -4.15%; in experiment [2], 2.6%; in experiment [3], 4.69%; in experiment [4] it was -5.24%; with Trypanosoma cruzi, -1.87%; in experiment [5] it was 2.13%. Besides, the Percent Effect in experiment [6] is 1.35%; in the experiment filed under Homo sapiens, 21.7%; in experiment [7], -4.85%; in [8], -4.88%; in experiment [9] it was -7.14%.
Consider `Cc1nc(CN2CCC(C(=O)O)(n3ccc(-c4ccco4)n3)CC2)co1`, for which the Percent Effect in experiment [1] was -6.11%; in experiment [2], 8.22%; in experiment [3], -0.438%; in experiment [4], 4.25%; in the experiment with Trypanosoma cruzi, 0%; in experiment [5], -0.399%. The Percent Effect in experiment [6] is 12.9%; in the experiment listed under Homo sapiens, 23.4%; in [7], 1.04%; in experiment [8], 3.7%; in experiment [9] it was -0.0478%.
As to `Cc1nn(C)c(C)c1C1CCCN1C(=O)CCNc1ncccn1` (stereo unspecified), the Percent Effect in [1] was -5.59%; in [2] it was 18.4%; in experiment [3] it was -8.92%; in experiment [4] it was 11.3%; in the experiment with Trypanosoma cruzi, 5.32%; in [5], -8.63%. Also, the Percent Effect was -1.1% in experiment [6]; -2.96% in the experiment listed under Homo sapiens; 3.45% in [7]; 18.5% in [8]; -4.96% in experiment [9].
As for `CC(C)OCc1ccc(CNC(=O)CC(F)(F)F)cc1`, the Percent Effect was -5.75% in experiment [1]; 21.1% in experiment [2]; -5.14% in experiment [3]; -0.714% in experiment [4]; 3.83% with Trypanosoma cruzi; 0.719% in experiment [5]. For the same compound, the Percent Effect in experiment [6] was 3.98%; in the experiment filed under Homo sapiens, 6.56%; in experiment [7], 8.37%; in [8], 23.5%; in [9] it was -9.86%.
